# Rows were chosen to be rich in hits. Some 1.4% of all compounds tested hit in one or more screens of this group.
# PV pol inh = poliovirus RNA polymerase inhibition. P03300. 150,000 tested, 0.66% active. poliovirus polymerase elongation, fluorescence polarization; hits give low values. % elongation, % (compound at 16.7 µg/mL). AID 588519; in the data active = % elongation below about 90%
# Mtb MenB inh = blocks the Mycobacterium tuberculosis MenB enzyme. inhibition, % (concentration not given with the values). AID 540299. P9WNP5. MenB enzyme assay, absorbance read-out. 100,000 tested, 0.43% active; in the data active = inhibition above about 21%, passing the limit was not always enough
# AID504770 = growth inhibitors of E. coli YBA685 in a screen for V. cholerae RctB (chromosome II replication) inhibitors; E. coli YBA685 rctB-dependent plasmid, OD600 growth, 3 h; hits give low values; z-score (no concentration beside the values); 130,000 tested, 0.27% active; AID 504770; in the data active = z-score below about -2, passing the limit was not always enough
# Mtb MbtI inh = blocks the Mycobacterium tuberculosis siderophore enzyme MbtI; inhibition, % (test concentration not listed); purified MbtI enzyme, fluorescence intensity read-out; AID 493033; 100,000 tested, 0.89% active; in the data active = inhibition mostly above about 56%, no sharp cut-off; inactive = mostly below about 77%
# Target sequence (P9WFX0 whole entry, looked up): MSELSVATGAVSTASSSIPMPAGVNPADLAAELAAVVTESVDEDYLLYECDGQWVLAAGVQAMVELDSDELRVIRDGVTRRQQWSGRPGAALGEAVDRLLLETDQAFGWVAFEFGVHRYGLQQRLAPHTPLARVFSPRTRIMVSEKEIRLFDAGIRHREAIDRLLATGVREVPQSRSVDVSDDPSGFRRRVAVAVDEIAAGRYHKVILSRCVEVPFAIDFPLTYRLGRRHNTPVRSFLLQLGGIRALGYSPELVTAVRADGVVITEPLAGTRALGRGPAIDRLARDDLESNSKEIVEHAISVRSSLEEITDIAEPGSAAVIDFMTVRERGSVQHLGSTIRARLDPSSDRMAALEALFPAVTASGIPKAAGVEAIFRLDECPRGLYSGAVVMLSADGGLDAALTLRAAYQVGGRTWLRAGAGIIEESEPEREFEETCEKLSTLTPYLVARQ
# * hit, by the source's call; nt = no result given.
SMILES,PV pol inh,Mtb MenB inh,AID504770,Mtb MbtI inh
Nc1nnnn1/N=C1/C(=O)Nc2ccc(Br)cc21,72.0*,-60.4,0.15,nt
CC(C)(C)C1(O)C=C(O)C(=O)N1c1cccnc1 (stereo not drawn),103.0,53.3*,0,nt
O=C(O)C1C2C=CC(C2)C1C(=O)NCc1cccs1 (stereo not drawn),99.0,22.7*,-0.35,-16.6
O=C1CCCN1C(=O)CSc1nc2ccccc2n1CCc1ccccc1,99.0,0.2,3,8.0
CCCOC(=O)c1c(NC(=O)C(C)Sc2nc(-c3ccccc3)cc(C(F)(F)F)n2)sc(C(=O)N(C)C)c1C (stereo not drawn),99.0,nt,nt,nt
O=C(O)CC1C(=O)NC(=Nc2ccccc2)N1c1ccccc1 (stereo not drawn),102.0,-24.5,-0.5,-8.9
O=C1C(Sc2ncn[nH]2)=C/C(=N/S(=O)(=O)c2ccc(F)cc2)c2ccccc21,88.0*,-5.8,-1.2,97.9
CC1=NOC(=O)/C1=C/c1ccc(O)cc1,99.0,-38.1,-1.9,92.3*
Cc1cc(C)c(/C=N/NC(N)=O)c(C)c1/C=N/NC(N)=O,102.0,2.3,-3.25*,-13.9
Cc1cccc(-c2nsc(SCC(=O)N3CCCCC3)n2)c1,102.0,6.0,0,49.4
CCN(CC)C(=O)c1cc(-c2ccc(C)cc2)on1,100.0,5.0,0,nt
CCN(Cc1ccccc1)C(=O)c1ccc(C#N)cc1,104.0,-6.1,0.45,-1.1
CCN(CC)Cc1cc(C(C)C)c(O)c(C(C)C)c1,nt,nt,0.05,nt
c1ccc(C2CCC(=NN3CCOCC3)CC2)cc1 (stereo not drawn),102.0,-1.8,0.3,-9.2
O=C(Nc1scc(-c2cccs2)c1C(=O)O)c1cccs1,100.0,-20.9,-1,nt
CC(C)(C)NCc1ccc(-c2ccccc2)o1,100.0,12.4,0.05,7.7
CCOC(=O)c1sc(SCC(=O)c2ccc(Cl)cc2Cl)nc1C,86.0*,1.1,-0.3,-0.2
Cc1ccc(S(=O)(=O)N=C2C=CC(=NS(=O)(=O)c3ccc(C)cc3)C=C2)cc1,102.0,-10.2,0,71.5*
COC(=O)c1sc(N)c(C(=O)OC)c1COC(=O)c1ccc2c(c1)OCCO2,105.0,-14.2,0.3,7.9
O=C(Nc1ccccc1C(=O)O)c1cccs1,98.0,26.9,-0.4,89.5*
Cc1cc(C)nc(SCC(=O)OCC(=O)c2ccc3[nH]c(=O)[nH]c3c2)n1,101.0,1.7,-0.6,0.0
Nc1c(Cl)cc(Cl)c2nsnc12,70.0,-32.3,0.4,-1.8
N#CC(C(=O)c1ccco1)c1nc2ccccc2[nH]1 (stereo not drawn),106.0,-7.6,0.25,98.3*
O=C(O)C1C2C=CC(C2)C1C(=O)N1CCN(Cc2ccccc2)CC1 (stereo not drawn),80.0*,-28.2,0.05,-1.1
Cc1ccc(NC(=O)Nc2cn(C)c(=O)c3ccccc23)c(Cl)c1,80.0*,nt,nt,nt
SMILES,PV pol inh,Mtb MenB inh,AID504770,Mtb MbtI inh
CCN(CC)C(=O)Oc1cc(C(F)(F)F)nc(-c2ccc(Cl)cc2)n1,nt,nt,2.25,nt
CC(NC(CC(=O)c1ccc(F)cc1)C(=O)O)c1ccccc1 (stereo not drawn),105.0,83.3*,-0.5,nt
O=C(COC(=O)c1nc(Cl)ccc1Cl)c1ccc2[nH]c(=O)[nH]c2c1,38.0*,-8.4,0.2,-6.0
O=C(NCCN1CCCC1)c1n[nH]c(=O)c2ccccc12,nt,nt,-1.1,nt
COc1cccc(-c2nnc(SCC(=O)NC3CCCCC3)o2)c1,88.0*,nt,nt,nt
O=C(Nc1ccccc1)c1ccccc1OCC(=O)N1CCCC1,105.0,-15.7,-2.95*,-8.3
CC1CN(c2nc(-c3cccs3)cc(C(F)(F)F)c2C#N)CC(C)O1 (stereo not drawn),nt,nt,-0.1,nt
N#CSc1ccc(N)cc1,99.0,nt,-1.5,6.2
COC(=O)c1sc(N)c(C(=O)OC)c1COC(=O)CSc1nnnn1-c1cc(C)ccc1C,111.0,-5.9,0.1,18.8
Cc1ccccc1OCC(=O)N(C)Cc1c(C)nn(C2CCS(=O)(=O)C2)c1C (stereo not drawn),107.0,-26.8,0.05,-7.8
CC1(C)CC(=O)C=C(NCCc2ccccc2)C1,101.0,32.8*,1.6,23.5
COc1ccc(C(=O)Nc2ccccc2C(=O)NC(C(=O)NCc2ccco2)C(C)C)cc1 (stereo not drawn),101.0,30.3*,0,-36.2
Cn1c(=O)[nH]c(=O)c2c1nc1n2CCCN1c1ccccc1,101.0,35.8*,-0.65,-12.4
O=C1c2ccccc2-c2nc3ccccc3nc21,100.0,12.0,-0.4,5.0
O=C(Oc1nsnc1N1CCOCC1)N1CCCCC1,101.0,8.2,0.75,6.8
CSC1=NSC2=NC(=O)/C(=C\c3cccs3)C(=N)N12,99.0,-60.7,-0.85,100.3*
CN1C(=O)C(=Cc2cccs2)C(=O)N(C)C1=S,103.0,-8.7,-0.75,16.4
NC(=O)c1sc(=S)n(-c2ccccc2)c1N,91.0,-17.0,0.15,nt
COC(=O)/C=C/C(=O)Nc1ccccc1,101.0,-11.2,-2.25,101.3*
CCCN1C(=O)/C(=C/c2ccc(C)o2)NC1=S,101.0,-73.7,-0.1,63.2*
CC1(C)CC(NC(=O)CCc2ccccc2)CC(C)(C)N1,101.0,38.8*,0.7,3.8
S=C(SCc1ncon1)N1CCOCC1,96.0,-4.9,-0.75,92.2*
COc1ccc(C)cc1-n1nnnc1SCC(=O)N(CC(C)C)CC(C)C,102.0,-45.5,-0.1,-7.0
O=C(Nc1ccc2nc(C3CC3)n(Cc3ccccc3)c(=O)c2c1)C1CC1,101.0,32.5*,-0.7,9.8
CCN(CC)C(=O)c1sc(NC(=S)Nn2cnnc2)c(C(=O)OC)c1C,98.0,5.3,1.45,54.8*
SMILES,PV pol inh,Mtb MenB inh,AID504770,Mtb MbtI inh
Cc1ccc(N2C(=O)N(c3ccccc3)C(=N)C2=S)cc1Cl,68.0*,1.6,-0.95,45.1
c1ccc(CC(NCc2c[nH]c3ccccc23)c2ccccc2)cc1 (stereo not drawn),nt,nt,-3.1*,-10.8
CCc1ccccc1NC(=O)N1CCN(c2nnc(C)c3c(C)n(-c4ccc(C)cc4)nc23)CC1,102.0,2.5,0,-8.2
O=C1CNC(=O)N1Cc1ccc(F)cc1,99.0,34.3*,1.6,1.5
Cc1ccc(C)c2[nH]c(=O)c(C3NC(=O)c4ccccc4N3)cc12 (stereo not drawn),101.0,41.6*,-0.15,-28.6
ClCc1csc(Nc2ccccc2)n1,110.0,nt,0.8,11.4
COc1ccccc1-c1noc(-c2ccccc2C(=O)NCc2ccco2)n1,105.0,-16.6,-0.45,59.2*
Cc1ccc(CSc2nc(N)cc(N)n2)cc1,101.0,36.4*,-0.35,4.1
Cc1ccccc1N=Cc1sc2ccccc2c1O,75.0,-15.6,0.9,-4.0
NC(=S)NNc1ccc(Cl)c(Cl)c1,95.0,-15.0,-0.85,95.4*
CN(C)C(=Nc1ccccc1)P(=O)(c1ccccc1)N(C)C (stereo not drawn),99.0,-26.0,1.25,-10.1
Oc1nc2ccccn2c1-c1c(O)nc2ccccn12,21.0*,nt,1.6,5.6
CC1(c2ccc(Cl)cc2Cl)NC(=O)N(CC#N)C1=O (stereo not drawn),99.0,-11.7,0.35,-6.3
CC(C)NS(=O)(=O)c1ccc(N=Cc2c(O)n(C)c(=O)n(C)c2=O)cc1,104.0,-18.7,-3.7*,32.1

# High-throughput results as filed in PubChem BioAssay.
